# Test results as given in PubChem BioAssay (NCATS).
# “And” between values parts separate entries of the source, which are not always exact repeats. Equal entries are not always repeated. Results filed as inconclusive are left out. Where a call stands in place of a potency, no number is given. The source made the active and inactive calls. Calls come from the whole dose curve; as a rule, active = well fitted curve in the direction sought with a large enough effect; inconclusive = small, poorly fitted or top-dose-only effect, or another doubt; inactive = no such curve, though single readings can be large; an effect the other way counts as inactive or inconclusive.
# Tests used:
# [1] = qHTS of pediatric cancer cell lines to identify multiple opportunities for drug repurposing: Primary screen for Rh18 cells (AID 1347102); note: nearly all actives have a fitted effect of over 65% in size; note: potency is the fitted concentration of half-maximal effect
# Summary of the method: (§1)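 Viability after 48 h compound treatment at 37C, 500-1,000 cells/well, read as ATP luminescence with CellTiter-Glo. Primary screens used 11-point (MIPE, 0.78 nM-46 µM) or 8-point (NPC, 0.59 nM-46 µM) final concentrations; follow-up screens used 11-point dilutions.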
# [2] = qHTS of pediatric cancer cell lines to identify multiple opportunities for drug repurposing: Primary screen for RD cells (AID 1347104); note: nearly all actives have a fitted effect of over 55% in size; note: potency is the fitted concentration of half-maximal effect
# Summary of the method: (§2)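 ATP-based luminescence (CellTiter-Glo) quantifies viability after a 48-hour exposure. Compounds are dosed across 8 or 11 final concentrations; DMSO and 2.3 µM bortezomib serve as controls.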
# [3] = qHTS of pediatric cancer cell lines to identify multiple opportunities for drug repurposing: Primary screen for MG 63 (6-TG R) cells (AID 1347105); note: nearly all actives have a fitted effect of over 50% in size; note: potency is the fitted concentration of half-maximal effect
# Summary of the method: as §2
# [4] = qHTS of pediatric cancer cell lines to identify multiple opportunities for drug repurposing: Primary screen for control Hh wild type fibroblast cells (AID 1347106);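 note: series mostly up to about 46 µM; a drop in luminescence marks cytotoxicity and a rise apparent proliferation; nearly all actives have a fitted effect of over 55% in size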
# Summary of the method: as §1
# [5] = qHTS of pediatric cancer cell lines to identify multiple opportunities for drug repurposing: Primary screen for Rh30 cells (AID 1347107); note: nearly all actives have a fitted effect of over 75% in size; note: potency is the fitted concentration of half-maximal effect
# Summary of the method: as §1
# [6] = qHTS of pediatric cancer cell lines to identify multiple opportunities for drug repurposing: Primary screen for OHS-50 cells (AID 1347103); note: nearly all actives have a fitted effect of over 40% in size; note: potency is the fitted concentration of half-maximal effect
# Summary of the method: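 Cells (500-1,000/well) rested 5 h, then received compounds for 48 h; metabolically active cells were measured by CellTiter-Glo luminescence. Final concentrations spanned up to 46 µM (MIPE, 11-point) or 0.59 nM-46 µM (NPC, 8-point) in primary screens, 11-point in follow-ups.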
# [7] = qHTS of pediatric cancer cell lines to identify multiple opportunities for drug repurposing: Primary screen for Rh41 cells (AID 1347108); note: nearly all actives have a fitted effect of over 70% in size; note: potency is the fitted concentration of half-maximal effect
# Summary of the method: as §2
# [8] = qHTS of pediatric cancer cell lines to identify multiple opportunities for drug repurposing: Confirmatory screen for NB1643 cells (AID 1347109); note: nearly all actives have a fitted effect of over 45% in size; note: potency is the fitted concentration of half-maximal effect
# Summary of the method: as §1
# [9] = qHTS of pediatric cancer cell lines to identify multiple opportunities for drug repurposing: Confirmatory screen for A673 cells (AID 1347110); note: nearly all actives have a fitted effect of over 65% in size; note: potency is the fitted concentration of half-maximal effect
# Summary of the method: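 qHTS titration format: primary MIPE 0.78 nM-46 µM (11 pts), NPC 0.59 nM-46 µM; confirmation 11 pts. 48 h, CTG luminescence.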
# [10] = qHTS of pediatric cancer cell lines to identify multiple opportunities for drug repurposing: Confirmatory screen for BT-12 cells (AID 1347112); note: nearly all actives have a fitted effect of over 55% in size; note: potency is the fitted concentration of half-maximal effect
# Summary of the method: as §1
# [11] = qHTS of pediatric cancer cell lines to identify multiple opportunities for drug repurposing: Confirmatory screen for BT-37 cells (AID 1347117); note: nearly all actives have a fitted effect of over 55% in size; note: potency is the fitted concentration of half-maximal effect
# Summary of the method: as §1
# [12] = qHTS of pediatric cancer cell lines to identify multiple opportunities for drug repurposing: Confirmatory screen for MG 63 (6-TG R) cells (AID 1347119); note: nearly all actives have a fitted effect of over 55% in size; note: potency is the fitted concentration of half-maximal effect
# Summary of the method: as §1
# [13] = qHTS of pediatric cancer cell lines to identify multiple opportunities for drug repurposing: Confirmatory screen for U-2 OS cells (AID 1347122); note: nearly all actives have a fitted effect of over 65% in size; note: potency is the fitted concentration of half-maximal effect
# Summary of the method: as §1
# [14] = qHTS of pediatric cancer cell lines to identify multiple opportunities for drug repurposing: Confirmatory screen for Rh41 cells (AID 1347123);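 note: 48 h compound exposure; nearly all actives have a fitted effect of over 60% in size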; note: potency is the fitted concentration of half-maximal effect
# Summary of the method: as §1
# [15] = qHTS of pediatric cancer cell lines to identify multiple opportunities for drug repurposing: Confirmatory screen for LAN-5 cells (AID 1347113); note: nearly all actives have a fitted effect of over 65% in size; note: potency is the fitted concentration of half-maximal effect
# Summary of the method: as §1
# [16] = qHTS of pediatric cancer cell lines to identify multiple opportunities for drug repurposing: Confirmatory screen for NB-EBc1 cells (AID 1347115); note: nearly all actives have a fitted effect of over 45% in size
# Summary of the method: as §1
# [17] = qHTS of pediatric cancer cell lines to identify multiple opportunities for drug repurposing: Confirmatory screen for TC32 cells (AID 1347118); note: nearly all actives have a fitted effect of over 65% in size; note: potency is the fitted concentration of half-maximal effect
# Summary of the method: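 TC32 cells, 500-1,000/well in growth medium, compound-treated 48 h at 37 °C; viability from CellTiter-Glo luminescence. Primary screen: MIPE 11-point (0.78 nM–46 µM final), NPC 8-point (0.59 nM–46 µM final); confirmatory at 11-point dilutions.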
# [18] = qHTS of pediatric cancer cell lines to identify multiple opportunities for drug repurposing: Confirmatory screen for control Hh wild type fibroblast cells (AID 1347121); note: nearly all actives have a fitted effect of over 70% in size
# Summary of the method: as §1
# [19] = qHTS of pediatric cancer cell lines to identify multiple opportunities for drug repurposing: Confirmatory screen for SJ-GBM2 cells (AID 1347116); note: nearly all actives have a fitted effect of over 60% in size
# Summary of the method: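 Viability measured as metabolically active cells via CellTiter-Glo luminescence following 48 hours of compound exposure, 11-point dilutions in confirmatory testing. 500-1,000 cells/well plated 5 hours before dosing; controls were DMSO and 2.3 µM bortezomib.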
# [20] = qHTS of pediatric cancer cell lines to identify multiple opportunities for drug repurposing: Confirmatory screen for SK-N-MC cells (AID 1347111);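 note: cells exposed to compound for 48 h before the readout; nearly all actives have a fitted effect of over 70% in size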; note: potency is the fitted concentration of half-maximal effect
# Summary of the method: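 SK-N-MC cells at 500-1,000 cells/well in growth media were pre-incubated 5 h, then exposed to compounds at 11-point dilutions for 48 h at 37 degrees C, 5% CO2. Viability was read as CellTiter-Glo luminescence.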
compound,measurement,setting,value
C[C@@H]1CN(Cc2ccc(F)cc2)[C@@H](C)CN1C(=O)c1cc2c(C(=O)C(=O)N(C)C)cn(C)c2cc1Cl,Potency,[1],inactive
same,Potency,[2],833 nM (active)
CCN(CC)CCCC(C)Nc1nc(C)cc(Nc2ccc3nc(C)cc(N)c3c2)n1 (stereo not drawn),Potency,[1],inactive
same,Potency,[2],inactive
same,Potency,[3],inactive
same,Potency,[4],inactive
same,Potency,[5],inactive
N=c1nc(N2CCCCC2)cc(N)n1O,Potency,[1],inactive
same,Potency,[6],inactive
same,Potency,[3],inactive
same,Potency,[4],inactive
same,Potency,[5],inactive
same,Potency,[7],inactive
CN1CCN(CCCN2c3ccccc3Sc3ccc(C(F)(F)F)cc32)CC1,Potency,[1],inactive
same,Potency,[6],27.6 µM (active) and 19.3 µM (active)
same,Potency,[2],26.6 µM (active) and 18.7 µM (active)
same,Potency,[5],inactive
same,Potency,[8],23.3 µM (active)
same,Potency,[9],26.1 µM (active)
same,Potency,[10],23.3 µM (active)
same,Potency,[11],23.3 µM (active)
same,Potency,[12],23.3 µM (active)
same,Potency,[13],23.3 µM (active)
same,Potency,[14],14.7 µM (active)
CCN(CC)CCCC(C)Nc1ccnc2cc(Cl)ccc12 (stereo not drawn),Potency,[1],inactive
same,Potency,[6],8.63 µM (active)
same,Potency,[2],13 µM (active) and 6.62 µM (active)
same,Potency,[3],11.8 µM (active)
same,Potency,[4],inactive
same,Potency,[7],inactive
same,Potency,[8],inactive
same,Potency,[9],inactive
same,Potency,[10],inactive
same,Potency,[15],inactive
same,Potency,[16],inactive
same,Potency,[11],inactive
same,Potency,[17],inactive
same,Potency,[18],inactive
same,Potency,[13],inactive
same,Potency,[14],inactive
CCC(C)(C)C(=O)O[C@H]1C[C@@H](C)C=C2C=C[C@H](C)[C@H](CC[C@@H]3C[C@@H](O)CC(=O)O3)[C@H]21,Potency,[1],8.41 µM (active) and 14.8 µM (active)
same,Potency,[6],6.17 µM (active) and 10.9 µM (active)
same,Potency,[2],inactive
same,Potency,[3],2.66 µM (active) and 4.69 µM (active)
same,Potency,[4],inactive
same,Potency,[9],5.22 µM (active)
same,Potency,[10],inactive
same,Potency,[15],inactive
same,Potency,[16],inactive
same,Potency,[17],16.5 µM (active)
same,Potency,[12],2.93 µM (active)
same,Potency,[13],10.4 µM (active)
Cc1cc(SCc2sc(-c3ccc(C(F)(F)F)cc3)nc2C)ccc1OCC(=O)O,Potency,[1],inactive
same,Potency,[2],inactive
same,Potency,[3],inactive
same,Potency,[4],inactive
same,Potency,[5],inactive
Nc1cccc(S(=O)(=O)N2CCCN(S(=O)(=O)c3ccc4c(c3)OCCO4)CC2)c1,Potency,[1],inactive
same,Potency,[2],inactive
same,Potency,[3],inactive
same,Potency,[4],inactive
same,Potency,[5],inactive
C[C@]12CCC(=O)C=C1CC[C@@H]1[C@@H]2[C@@H](O)C[C@@]2(C)[C@H]1CC[C@]2(O)C(=O)CO,Potency,[1],inactive
same,Potency,[6],inactive
same,Potency,[2],inactive
same,Potency,[3],inactive
same,Potency,[4],inactive
same,Potency,[7],inactive
O=C(O)CCc1ccc(NCc2cccc(Oc3ccccc3)c2)cc1,Potency,[1],inactive
same,Potency,[6],inactive
same,Potency,[2],inactive
same,Potency,[3],inactive
same,Potency,[4],inactive
same,Potency,[7],inactive
O=C(O)[C@@H](c1ccc(OCc2ccc3ccccc3n2)cc1)C1CCCC1,Potency,[1],inactive
same,Potency,[2],inactive
same,Potency,[3],inactive
same,Potency,[4],inactive
CC(C=CC1=C(C)CCCC1(C)C)=CC=CC(C)=CC(=O)O,Potency,[1],inactive
same,Potency,[6],0.344 µM (active)
same,Potency,[3],9.35 µM (active)
same,Potency,[9],inactive
same,Potency,[10],inactive
same,Potency,[15],inactive
same,Potency,[16],inactive
same,Potency,[19],inactive
same,Potency,[11],inactive
same,Potency,[17],16.5 µM (active)
same,Potency,[18],inactive
same,Potency,[13],inactive
O=C(NOC[C@H](O)CO)c1ccc(F)c(F)c1Nc1ccc(I)cc1F,Potency,[1],inactive
same,Potency,[6],inactive
same,Potency,[2],93.5 nM (active)
same,Potency,[8],inactive
same,Potency,[9],inactive
same,Potency,[20],inactive
same,Potency,[19],inactive
same,Potency,[17],inactive
same,Potency,[18],inactive
same,Potency,[13],1.31 µM (active)
Cc1cc([C@@H](C)Nc2ccccc2C(=O)O)c2nc(N3CCOCC3)cc(=O)n2c1,Potency,[1],12.1 µM (active)
same,Potency,[6],2.22 µM (active)
same,Potency,[2],12100 nM (active)
same,Potency,[3],1.71 µM (active)
same,Potency,[4],inactive
same,Potency,[7],8.55 µM (active)
CN(C(=O)c1ccc(F)cc1C(F)(F)F)C1CCN(c2nnc(-c3ccnn3C)c3ccccc23)CC1,Potency,[1],inactive
same,Potency,[6],24.3 µM (active)
same,Potency,[4],inactive
O=C(Nc1cccnc1)N1CCC(Cc2cccc(Oc3ccc(C(F)(F)F)cn3)c2)CC1,Potency,[1],inactive
same,Potency,[6],10.9 µM (active)
same,Potency,[3],inactive
same,Potency,[4],inactive
same,Potency,[7],inactive
Nc1nc2[nH]cc(CCc3ccc(C(=O)N[C@@H](CCC(=O)O)C(=O)O)cc3)c2c(=O)[nH]1,Potency,[1],inactive
same,Potency,[6],inactive
same,Potency,[4],inactive
same,Potency,[5],inactive
same,Potency,[8],20.8 µM (active)
same,Potency,[9],2.33 µM (active)
same,Potency,[20],147 nM (active)
same,Potency,[10],inactive
same,Potency,[15],inactive
same,Potency,[16],inactive
same,Potency,[17],0.465 µM (active)
same,Potency,[18],inactive
same,Potency,[13],inactive
same,Potency,[14],inactive
COc1ccc(-c2oc3cc(OC)ccc3c2C(=O)c2ccc(C#N)cc2)cc1,Potency,[1],inactive
same,Potency,[6],0.968 µM (active)
same,Potency,[4],inactive
same,Potency,[9],inactive
same,Potency,[10],inactive
same,Potency,[15],inactive
same,Potency,[19],inactive
same,Potency,[11],inactive
same,Potency,[12],inactive
same,Potency,[18],inactive
same,Potency,[13],inactive
same,Potency,[14],inactive
Cc1c(CN2CCN(C(=O)C(C)C)CC2)sc2c(N3CCOCC3)nc(-c3cnc(N)nc3)nc12,Potency,[1],0.264 µM (active)
same,Potency,[6],0.0343 µM (active)
same,Potency,[2],935 nM (active)
same,Potency,[3],0.118 µM (active)
same,Potency,[5],1.87 µM (active)
same,Potency,[9],1.47 µM (active)
same,Potency,[20],465 nM (active)
same,Potency,[15],737 nM (active)
same,Potency,[11],0.737 µM (active)
same,Potency,[17],0.737 µM (active)
same,Potency,[12],0.369 µM (active)
same,Potency,[13],0.737 µM (active)
same,Potency,[14],0.414 µM (active)
O=C(c1cc(Cc2n[nH]c(=O)c3ccccc23)ccc1F)N1CCN(C(=O)C2CC2)CC1,Potency,[1],inactive
same,Potency,[6],24.3 µM (active)
same,Potency,[8],inactive
same,Potency,[9],0.104 µM (active)
same,Potency,[10],18.5 µM (active)
same,Potency,[16],inactive
same,Potency,[19],inactive
same,Potency,[17],inactive
same,Potency,[12],inactive
same,Potency,[18],inactive
same,Potency,[14],9.27 µM (active)
O=c1ncn2nc(Sc3ccc(F)cc3F)ccc2c1-c1c(Cl)cccc1Cl,Potency,[1],inactive
same,Potency,[2],inactive
same,Potency,[3],inactive
same,Potency,[4],inactive
